A word on the inhibition: it is the change of the read-out against control, counted positive when it falls.

“And” between values parts separate entries of the source, which are not always exact repeats. Equal entries are not always repeated. Among all 370,000 compounds or so, about 2,800 (0.76%) were called active. No stated cut-off is given here; in the data, active means inhibition above about 21%; inactive means the rest. The full list was thinned out, with actives kept by preference. Where a structure was tested more than once in an assay, its records may differ in their call.

The target of the assay is E3 ubiquitin-protein ligase UHRF1 (Homo sapiens) (UniProt Q96T88). Description: UHRF1 methylated DNA binding inhibitors, primary screen, counter-screen for MBD2 inhibitor project, biochemical, TR-FRET, human UHRF1, single concentration (AID 687016).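 Further: UHRF1 SRA domain binding a hemimethylated CpG hairpin DNA probe; 0% = median of test compound wells and 100% = reference inhibitor.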 The note with it: UHRF1 binding to methylated oligo, at 4.4 µM, stronger effect = higher value.
E3 ubiquitin-protein ligase UHRF1 (Homo sapiens), sequence (Q96T88 whole entry, looked up, the tested form may be a part): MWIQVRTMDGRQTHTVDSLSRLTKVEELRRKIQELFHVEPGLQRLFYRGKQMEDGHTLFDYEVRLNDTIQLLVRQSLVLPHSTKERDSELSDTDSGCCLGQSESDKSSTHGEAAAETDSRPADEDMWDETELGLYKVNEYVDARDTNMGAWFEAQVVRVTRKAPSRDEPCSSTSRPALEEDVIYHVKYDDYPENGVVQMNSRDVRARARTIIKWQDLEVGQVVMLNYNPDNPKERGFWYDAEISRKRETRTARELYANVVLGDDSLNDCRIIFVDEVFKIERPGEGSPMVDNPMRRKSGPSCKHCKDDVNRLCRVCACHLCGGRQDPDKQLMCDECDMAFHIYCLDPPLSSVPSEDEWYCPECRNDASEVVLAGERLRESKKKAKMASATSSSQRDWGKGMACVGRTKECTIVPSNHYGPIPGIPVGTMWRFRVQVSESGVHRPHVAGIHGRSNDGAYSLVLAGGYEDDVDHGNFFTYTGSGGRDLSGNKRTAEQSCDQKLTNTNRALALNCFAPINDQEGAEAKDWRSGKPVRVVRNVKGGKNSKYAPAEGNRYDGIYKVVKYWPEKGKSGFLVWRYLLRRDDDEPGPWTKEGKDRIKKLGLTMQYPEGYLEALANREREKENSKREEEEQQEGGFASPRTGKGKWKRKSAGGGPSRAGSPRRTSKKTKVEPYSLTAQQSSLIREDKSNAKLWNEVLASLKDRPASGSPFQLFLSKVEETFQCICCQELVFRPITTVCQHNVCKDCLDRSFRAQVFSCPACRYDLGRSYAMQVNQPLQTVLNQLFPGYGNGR
In the case of `Cc1c(NC(=S)Nc2ccccc2)c(=O)n(-c2ccccc2)n1C`, the inhibition was -4.22% (inactive). With `O=C(OCC#CCSc1nnc(-c2ccco2)o1)c1ccc(F)cc1` the figure was -3.52% (inactive). Take `CCCC[C@H](C(=O)N(CC)c1ccccc1)[C@@H](O)c1ccc2ccccc2c1`: the inhibition was -2.02% (inactive). With `CC1CN(CCCOc2ccccc2-c2ccccc2)CC(C)O1` (configuration not stated) the figure was 1.48% (inactive).

In the case of `COC(=O)[C@]12C[C@H](CC(=O)NCCc3ccccc3OC)C(=O)N(Cc3ccco3)C1=C[C@H](C(C)C)O[C@@H]2C1CC1`, the inhibition is 3.75% (inactive). Turning to `Oc1c(CN2CCOCC2)ccc(CN2CCOCC2)c1O`, the inhibition was 25.4% (active). Regarding `O=C(NCc1ccco1)C1CCCN(S(=O)(=O)c2ccc(Cl)s2)C1` (configuration not stated), the inhibition is -1.18% (inactive). To `Cc1cc(C)cc(OCC(=O)NCc2cc(C)nc3ccccc23)c1` belongs 37.5% (active); to `O=C(C1CCCN1S(=O)(=O)c1ccccc1)N1CCc2ccccc2C1` (configuration not stated), 1.67% (inactive); to `Cc1ccc(S(=O)(=O)N(CC(=O)NN=C2CCN(C)CC2)c2ccc(F)cc2)cc1`, -0.56% (inactive). As to `CC(OC(=O)/C=C/c1ccccc1)C(=O)Nc1ccc(C(N)=O)cc1` (configuration not stated), the inhibition is -0.02% (inactive).

With `c1ccc(CNCc2ccc(CNCc3ccccc3)cc2)cc1`, the inhibition was -2.85% (inactive). On to `O=C(CN1CCCCCC1)Nc1ccc(S(=O)(=O)N2CCCCC2)cc1`, for which the inhibition was 62.1% (active). To `CCC(C)C(CO)NC(=O)/C=C/[C@H]1O[C@@H](n2cnc3c(NC(=O)c4ccccc4)ncnc32)[C@H](O)[C@@H]1O` (some centres not stated) belongs 19.7% (inactive); to `C[N+](C)(C)CCNC(=O)c1c[nH]c2ccccc12`, 21.1% (active); to `CO/N=C(\C(=O)N[C@@H]1C(=O)N2C(C(=O)O)=C(COC(C)=O)CS[C@H]12)c1csc(N)n1` (stereo in doubt), 9.54% (inactive) and 0.92% (inactive) and 27.5% (active).

For `Cc1ccc(S(=O)(=O)N(CC(=O)N/N=C/c2ccc(F)cc2)c2cccc3cccnc23)cc1`, the inhibition was 24.1% (active).

Turning to `Cn1c(=O)c2c(ncn2CC(=O)N2CCN(c3ccccc3)CC2)n(C)c1=O`, the inhibition is -2.46% (inactive). On to `C=CCOc1ccc(/C=C/C(=O)OC(C)C(=O)Nc2ccc(NC(C)=O)cc2)cc1` (configuration not stated), for which the inhibition is 0.2% (inactive).

As for `Cc1cccc(C(=O)Nc2c(-c3ccc(F)cc3)nc3ncccn23)c1`, the inhibition was -2.59% (inactive). Take `COc1ccc2oc(C(=O)NCc3ccco3)c(C)c2c1`: the inhibition was -0.64% (inactive). For `Cc1ccc(C2=CCN(C)C(=O)N2c2ccc(Cl)cc2)cc1`, the inhibition is -4.14% (inactive). With `O=C(Cn1ncc2c3ccccc3n(Cc3ccccc3)c2c1=O)NCc1ccccn1` the figure was 0.71% (inactive); with `C=CC1=C(C(=O)O)N2C(=O)[C@@H](NC(=O)/C(=N\OCC(=O)O)c3csc(N)n3)[C@H]2SC1`, 77.4% (active); with `COC(=O)[C@H](C(C)C)N(CCCc1cn(Cc2ccccc2)nn1)S(=O)(=O)c1ccc(F)cc1Br`, 7.41% (inactive).

On to `COC(=O)c1cccc(Cn2ccc3ccc(-c4ccc5ccn(C(=O)C6CCCCC6)c5c4)cc32)c1`, for which the inhibition is -1.71% (inactive). To `CCC(NC(=O)C1C2C=CC3(CN(Cc4ccccc4)C(=O)C13)O2)c1ccccc1` (configuration not stated) belongs 0.23% (inactive); to `COCCN(C(=O)c1ccco1)c1nnc(-c2ccc(OC)cc2)s1`, -1.02% (inactive); to `O=C(N/N=C/c1ccco1)c1ccc(C(=O)N/N=C/c2ccco2)o1`, 38.3% (active). Consider `CCCCNC(=O)C[C@H]1C[C@@]2(C(=O)OC)C(=C[C@H](COCc3ccccc3)O[C@@H]2C)N(Cc2ccc(Cl)cc2Cl)C1=O`, for which the inhibition was 1.55% (inactive). Take `Cc1ccc(S(=O)(=O)NCCSC(C)(C)C)cc1`: the inhibition was -0.21% (inactive). To `O=C1C=C(c2cccc(Cl)c2O)C[C@@H](c2ccc(F)cc2)C1` belongs 21% (active); to `Cc1cc(C)c(C#N)c(SCC(=O)NN2CC(=O)N(c3ccccc3F)CC2=O)n1`, 1.74% (inactive). With `O=C(Cn1cnc2c(nnn2Cc2ccc(F)cc2)c1=O)NCc1ccc2c(c1)OCO2`, the inhibition was 21.8% (active). For the compound `CCCCOCCCNC(=O)C[C@H]1C[C@@]2(C(=O)OC)C(=C[C@H](C(C)(C)C)O[C@@H]2C)N(CCc2ccc(OC)c(OC)c2)C1=O`, the inhibition was -0.73% (inactive). To `Oc1ccc(/C=C/c2c(F)cccc2F)c2cccnc12` belongs -8.09% (inactive). In the case of `O=C(CN1CCCCC1)Nc1ccccc1Cl`, the inhibition was 45.6% (active). For `COC(=O)[C@]12C[C@H](CC(=O)N3CCN(C(=O)C4CC4)CC3)C(=O)N(CCC3=CCCCC3)C1=C[C@H](C(C)C)O[C@@H]2C1CC1`, the inhibition was -0.03% (inactive).

Regarding `Cc1cc(=O)[nH]c(SCC(=O)Nc2ccc(F)cc2F)n1`, the inhibition is -1.2% (inactive).

Turning to `CSc1ccc(C=Nn2c(-c3ccc(F)cc3)n[nH]c2=S)cc1`, the inhibition is -0.35% (inactive). For the compound `CCN(CC(=O)Nc1ccc(NC(C)=O)cc1)C(=O)C1CC(=O)N(c2ccc3c(c2)OCCO3)C1` (configuration not stated), the inhibition is 1.89% (inactive).

In the case of `NC1=CC(=O)C(=O)c2cccnc21`, the inhibition was 21.7% (active). As for `Cc1ccc2nc3c(cc(C(=O)NCCc4ccccc4)c(=N)n3CC3CCCO3)c(=O)n2c1` (configuration not stated), the inhibition was -6.46% (inactive). To `CCOC(=O)[C@]12CCCCC/C=C\1N(Cc1ccc(OC)cc1)C(=O)[C@H]2CC(=O)NCCCN1CCCC1=O` belongs -0.93% (inactive); to `CC(C)(C)N(CC#CCC(O)(c1ccccc1)C1CCCC1)CCO` (configuration not stated), 24.7% (active). To `O=C(COC(=O)c1ccccc1C(=O)N1CCN(c2ccccc2)CC1)NCc1ccccc1` belongs -3.11% (inactive). As to `OC(CN1C2=NCCCN2c2ccccc21)c1ccc(Br)cc1` (configuration not stated), the inhibition is 68.9% (active).

With `CCCOc1ccc(Oc2c(Cl)cnn(Cc3cccc4ccccc34)c2=O)cc1`, the inhibition is 2.95% (inactive). With `COc1ccc(N2CCN(CCNS(=O)(=O)c3ccc(C(C)(C)C)cc3)CC2)cc1` the figure was 0.26% (inactive). To `Cc1cnc(C(=O)N2CCCC(C(=O)c3ccc(C(F)(F)F)cc3)C2)cn1` (configuration not stated) belongs 22% (active); to `COc1ccc(NC(=O)CN(C)C(=O)c2cc(C)oc2C)cc1`, 0.64% (inactive).

Turning to `CCOc1ccc(-n2c(SCC(=O)Nc3cc(C)c(NC(=O)c4ccccc4)cc3OC)nnc2-c2cccc(Cl)c2)cc1`, the inhibition is -1.29% (inactive).

Values taken from PubChem BioAssay AID687016 (The Scripps Research Institute Molecular Screening Center, 2013).
